From PubChem BioAssay AID504842 (National Center for Advancing Translational Sciences (NCATS), 2011)
Out of some 330,000 compounds screened, about 100 (0.03%) were called active. Inconclusive results (about 1%) are left out. The sample holds actives, similar compounds and a random draw of the others, so the mix is not that of the screen. The call rests on the fitted dose curve; in most records, active means well fitted inhibition curve with a large enough effect; inconclusive means small, poorly fitted or top-dose-only effect; inactive means flat fitted curve, though single readings scatter.

system: Chaperonin Mm-Cpn (Methanococcus maripaludis); assay: Inhibitors of TCP-1 ring complex (TRiC) of Methanococcus maripaludis (MmCpn): qHTS; settings: purified Mm-Cpn ATPase, ADP Transcreener TR-FRET; series mostly up to 76.9 µM; activity, negative = inhibition: at the top concentration; further: nearly all actives have a fitted effect of over 80% in size;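 on Potency: enzyme at 25 nM with ATP substrate at 10 µM during the reaction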
Source text: The eukaryotic chaperonin TRiC (for TCP-1 ring complex) is an essential and conserved chaperone required for the folding and activation of 10-15% of the proteins encoded by the human genome. […] The TRiC complex consist of two stacked 7-9 membered rings, each containing a central cavity. Substrates are folded within the cavity in an ATP-dependent manner. TRiC is a complex of eight different, essential proteins. As each of the genes encoding the eight subunits is essential for cell viability and no protocol has been developed to over-express this enzyme to high levels. That is why several groups studying the TRiC chaperonin have turned to the archaeal homolog of TRiC, Methanococcus maripaludis (Mm-CPN), and have used this enzyme as a model system for the study of the type II chaperonin family. Small molecule inhibitors of the Mm-CPN enzyme would be extremely useful to study the mechanism of chaperonin activity. Importantly, TRiC and Mm-CPN both require ATP hydrolysis for function. Furthermore, the ATP binding sites are highly conserved among these type II chaperonins. This provides us with an easy, well tested and straightforward assay to identify inhibitors of chaperonin activity. The Mm-CPN assay was developed in 1536-well plate format using the HTRF Transcreener ADP assay kit (Cisbio, Bedford, MA). This assay applied the time resolved fluorescence resonance energy transfer (TR-FRET) principle. ATP in the presence of Mm-CPN is converted to ADP + Pi. An antibody labeled with Eu3+-Cryptate specific and bound to ADP labeled with […] (d2) competes with the unlabeled ADP generated by Mm-CPN. The resulting TR-FRET signal is inversely proportional to the concentration of ADP in the sample. In this assay a reduction in TR-FRET signal is observed with ATP turnover. NIH Chemical Genomics Center [NCGC] NIH Molecular Libraries Probe Centers Network [MLPCN] MLPCN Grant: DA030554-01A1 Assay Submitter (PI): Judith Frydman, Stanford University
Purified Mm-CPN was supplied by the laboratory of Dr. Judith Frydman. Protein samples were stored at -80C as single use aliquots. Protein was thawed in ambient temperature water bath and placed on ice once thawed. Buffer was prepared fresh day of screen. The buffer composition below was used to prepare the working solution of the Mm-CPN protein and ATP substrate. The buffer is comprised of 30 mM TRIS pH 7.4, 100mM KCl, 5mM MgCl2, and 1mM DTT. A final concentration of 25nM Mm-CPN and 10uM ATP per well were used in the screen. Instructions according to the manufacturer were followed for the ADP Transcreener kit. Used 1536 well Greiner white, medium binding (MB), solid bottom plates. Plates were read on the PerkinElmer EnVision plate reader using Excitation = 320 nm and Emission = […], 665 nm. Protocol- 1.Dispense 1.5ul per well of working [Mm-CPN] = 50nM (or 75 ng / well) 2.Spin plate at 1000 rpm for 30 seconds 3.23nl of compound transferred per well 4.Incubate at 37degC for 10 minutes 5.Dispense 1.5ul per well of working [ATP] = 20uM 6.Incubate at 37degC for 30 minutes 7.Dispense 3ul per well of Anti-ADP Cryptate / ADP-d2 mix (prepared as instructed by Cisbio) 8.Incubate at ambient for 30 minutes 9.Read using EnVision
On the % scale 0 is the no-effect control and ±100 the full control effect; potency means the concentration at half of the fitted maximal effect.

activity, negative = inhibition, inactive:
CC(=O)NC(NC(=S)Nc1c(C)n(C)n(-c2ccccc2)c1=O)C(Cl)(Cl)Cl (stereo not given) 0.437%
Cc1ccc(C)c(NC(=O)C(c2ccccc2)N2CCN(CC(=O)NC3CC3)CC2)c1 (stereo not given) -0.786%
CC(=O)c1ccc(NC(=O)CCNS(=O)(=O)c2cc(Br)cnc2N)cc1 -0.226%
Cc1cccc(N(C(=O)Cc2cccs2)C(C(=O)NC2CCCC2)c2ccsc2)c1 (stereo not given) -0.0327%
CC(=O)Nc1cccc(C(=O)OCN2C(=O)c3ccccc3C2=O)c1 1.86%
CC(C)N(C)C(=O)CCc1nnc(CCc2c[nH]c3ccccc23)o1 -2.91%
O=C(CNCc1ccc(Cl)cc1)Nc1cccc(C(=O)O)c1 -0.15%
Cc1ccc(C(=O)OCC(=O)Nc2ccc(Cl)cn2)cc1S(=O)(=O)N1CCOCC1 1.87%
CC(=O)Nc1ccc(S(=O)(=O)N2CCN(S(=O)(=O)c3cccs3)CC2)cc1 0.0491%
O=S(=O)(c1ccc(-c2ccccc2)cc1)N1CCCC1 -3.69%
O=C(CSc1ncnc2c1cnn2CCc1ccccc1)Nc1ccc(F)cc1 -0.16%
O=C(CN1CCN(C2CCS(=O)(=O)C2)CC1)N1N=C(c2ccc(Cl)cc2)CC1c1ccco1 (stereo not given) -0.933%
CCOc1cc(/C=C(/C#N)c2ccc(Cl)cc2)cc(Cl)c1OCC(=O)O 1.28%
Cc1ccc(S(=O)(=O)Nc2ccc3c(c2)C(=O)N([C@H](C)CO)C[C@@H](C)[C@@H](CN(C)C(=O)Nc2cccc4ccccc24)O3)cc1 2.37%
Cc1ccc(C)c(N(CC(=O)NCc2ccco2)C(=O)CCC(=O)Nc2ccccn2)c1 -0.588%
CCCOc1ccc(C(=O)C(CCC(CNCC)C(=O)c2ccc(OCCC)cc2)CNCC)cc1 (stereo not given) 0.107%
COc1cccc(NS(=O)(=O)c2ccc(-c3coc(C)n3)cc2)c1 1.38%
CC(=O)NC(c1cccs1)c1cc(Br)c2cccnc2c1O (stereo not given) -1.32%
COc1ccc2sc(-c3ccccc3OC)c(-c3ccc(OCCN4CCCC4)cc3)c2c1 -12.8%
CC1(C)O[C@@H]2CC3C4C[C@H](F)C5=CC(=O)C=CC5(C)C4C(O)CC3(C)[C@]2(C(=O)CO)O1 (stereo not given in full) 1.04%
Nc1c(Cl)cc(S(N)(=O)=O)cc1S(N)(=O)=O 0.708%
CCCCOP(=O)(c1ccc(N(C)C)cc1)C(O)c1cc(OC)ccc1OC (stereo not given) 2.81%
COc1ccc(O)c(/C=N/N=C/c2cccc([N+](=O)[O-])c2)c1 1.75%
O=C(Nc1cccc(C(=O)NC2CC2)c1)c1ccc(F)c(S(=O)(=O)N2CCOCC2)c1 1.05%
CN(C(=O)CSc1nnc(C2CC2)n1C)C1CCCc2ccccc21 (stereo not given) 1.32%
CCOC(=O)NC(=O)C(=CNc1cccc(OC)c1)C(=O)NC(=O)OCC -0.345%
CC(=O)c1nn(-c2cccc(C(F)(F)F)c2)c(=O)[nH]c1=O -0.223%
CC(=O)Nc1ccc(Nc2ncnc3c2nnn3Cc2ccccc2Cl)cc1 1.07%
Cc1nc(NC2=NC(C(=O)Nc3ccc(Cl)cc3)CC(=O)N2)nc2ccccc12 (stereo not given) 0.566%
CCN(CC)S(=O)(=O)c1ccc(CNC(=O)CN2C(=O)NC3(CCc4ccccc43)C2=O)cc1 (stereo not given) -3.53%
NC(=O)c1cc(-c2cccnc2)nc2ccc(Br)cc12 -1.29%
CC(C)CN(C(=O)c1ccc2c(c1)OCO2)C1CCS(=O)(=O)C1 (stereo not given) 0.881%
CC(NC(=O)COC(=O)c1ccc(Cl)cc1O)c1ccc(F)cc1 (stereo not given) -3.48%
Cc1ccccc1NC(=O)CCNS(=O)(=O)c1ccc2[nH]c(=O)oc2c1 -1.52%
O=c1[nH]c(CSc2ccccc2)nc2c1oc1ccccc12 1.87%
COc1cc(Br)c(-c2sc(Nc3ccccc3)n[n+]2-c2ccccc2)cc1OC -8.15%
O=C1OC2(CCCCC2)CC2=C1C1O[C@](c3ccsc3)(Cc3ccccc31)O2 -2.46% [at 15.4 µM]
CCC1CCCCN1C(=O)CSc1nc(C)cc(C)n1 (stereo not given) -8.6%
CCOC(=O)C1=C(CC)OC(N)=C(C#N)C1c1ccc(F)cc1F (stereo not given) -1.36%
COc1ccc2nc(NC3=NCN(CC4CCCO4)CN3)nc(C)c2c1 (stereo not given) 1.76%
CCN(CC(=O)Nc1cc(Cl)ccc1C)C(=O)CSCc1ccccc1 1.09%
CC(=O)c1cn(CCCCCCCCCCn2cc(C(C)=O)c(=O)[nH]c2=O)c(=O)[nH]c1=O -3.31%
Nc1ccc(Nc2cc(O)c3ncccc3c2)cc1 -3.06%
O=C(c1c(F)cccc1F)N1CCN(c2ncc(Br)cn2)CC1 0.0114%
Cc1cccc(C(=O)Nc2ccc(Oc3cnccn3)cc2)c1 -0.493%
CCc1nn(CCCC(=O)Nc2ccc(C)cc2C)c(=O)c2cc3occc3n12 1.57%
COC(=O)C1CCN(C(=O)NC2CC(=O)N(c3ccc4c(c3)OCCO4)C2)CC1 (stereo not given) 3.08%
c1ccc(-c2nnc3n2NC(c2ccc4c(c2)OCO4)S3)cc1 (stereo not given) 1.41%
C=CCN1C(=O)c2ccc(C(=O)N3CCC(C(=O)OCC)CC3)cc2C1=O -0.43%
Cc1ccc2[nH]c(=O)c(CN(C)S(=O)(=O)c3cccc4nonc34)cc2c1 -2.84%
CCCNCc1cc(OCC)c(OCC(=O)Nc2ccccc2)cc1Br -4.4%
CN(C)CCCNc1c2c(c(C#N)c3nc4ccccc4n13)CCC2 -0.924%
CCCN1Cc2cccc(C(=O)Nc3ccc(S(=O)(=O)N4CCCCCC4)cc3)c2C1=O -4.72%
COc1ccc(CNC(=O)CN2C(=O)NC3(CCCc4sccc43)C2=O)cc1 (stereo not given) -1.41%
CCn1c2ccccc2c2cc(NC(=O)Nc3ccc([N+](=O)[O-])cc3C)ccc21 1.13%
CCOc1ccc(NC(=O)COC(=O)C2CCC(=O)N2)c([N+](=O)[O-])c1 (stereo not given) -2.17%
Nc1ccccc1C(=O)NC1CCCCNC1=O (stereo not given) 1.08%
O=C1CC(=O)Nc2cc(S(=O)(=O)N3CCN(c4cccc(C(F)(F)F)c4)CC3)ccc2N1 3.32%
O=S1(=O)C=C(SCCN2CCCC2)c2ccccc21 0.155%
O=S(=O)(c1cc(Cl)ccc1Cl)N1CCN(Cc2ccco2)CC1 0.0715%
NC(=O)CN1CCCC1c1ccc2c(c1)OCCO2 (stereo not given) 0.0789%

Potency, inactive:
Cc1ccc(NC(=O)Cn2cccc2C2=NC(c3ccccc3)CO2)c(C)c1 (stereo not given)

Potency, active:
Cc1ccc(-c2nc(-c3cccnc3)sc2CC(=O)Nc2ccc(C)c(Cl)c2)cc1 28.2 µM
O=C(Nc1ccncc1)c1cc(-c2ccccn2)nc2ccc(Br)cc12 44.7 µM
CN(C)c1ccc(N/C=C/C(=O)C(F)(F)F)cc1 25.1 µM
